From PubChem BioAssay
An excerpt weighted towards active compounds, which were near 3.5% of everything screened.
MITF inh = blocks human microphthalmia-associated transcription factor; O75030; AlphaScreen MITF homodimerization, bead proximity signal; inhibition, % at 2.6 µM; 0.91% of 650,000 active; AID 1259374; in the data active means inhibition above about 50%;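 further: 0% = vehicle wells with protein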
Target sequence (O75030 whole entry, looked up): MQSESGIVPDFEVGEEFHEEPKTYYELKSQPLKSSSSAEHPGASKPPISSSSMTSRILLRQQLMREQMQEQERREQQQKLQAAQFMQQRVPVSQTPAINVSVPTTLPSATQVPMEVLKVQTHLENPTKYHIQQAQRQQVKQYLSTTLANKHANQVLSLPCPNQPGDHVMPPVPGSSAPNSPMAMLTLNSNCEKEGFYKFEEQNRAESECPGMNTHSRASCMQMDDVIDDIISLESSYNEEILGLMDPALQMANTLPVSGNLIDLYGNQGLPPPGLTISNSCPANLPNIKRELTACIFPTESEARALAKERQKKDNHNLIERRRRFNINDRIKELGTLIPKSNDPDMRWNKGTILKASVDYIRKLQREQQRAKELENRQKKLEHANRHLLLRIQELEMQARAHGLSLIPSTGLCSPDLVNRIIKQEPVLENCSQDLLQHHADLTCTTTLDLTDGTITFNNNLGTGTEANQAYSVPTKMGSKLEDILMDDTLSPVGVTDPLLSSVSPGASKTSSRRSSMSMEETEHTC
TEAD-YAP inh = TEAD-YAP interaction inhibition | HEK-TIYL cells, TEAD-Gal4/YAP UAS-luciferase luminescence | inhibition, % at 9.12 µM | 1.4% of 640,000 active | AID 1259422; in the data active means inhibition above about 32%;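 further: 0% = median of test compound wells and 100% = reference inhibitor wells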
FBW7 activator = human FBW7 E3 ligase activation, primary screen; Q969H0; normalized activity (activation), % at 26.1 µM; 0.13% of 650,000 active; AlphaScreen FBW7–phospho-cyclin E peptide binding, activator screen; in the data active means normalized activity above about 1.9%;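 further: purified mutant Fbw7 with reduced substrate affinity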
GPR151 ag = human GPR151 activation; Q8TDV0; PathHunter beta-arrestin GPR151 cells, luminescence; activation, % at 11.2 µM; 1% of 650,000 active; AID 1508602; in the data active means activation above about 4.9%;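 further: 0% = median of compound wells and 100% = cells with positive control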
MITF confirm = confirmation of human MITF inhibitors; AlphaScreen MITF homodimerization, biotin/His-MITF beads; inhibition, % at 2.6 µM; 16% of 4,700 active; shares compounds with MITF inh;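 active means inhibition above a cutoff derived from the DMSO control wells, cut at about 28% in these data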;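 further: 0% = MITF dimer wells with DMSO only; inhibitors lower the bead chemiluminescence by keeping MITF from dimerizing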
AS interf DR = optically interferes with AlphaScreen signal in dose response | shares compounds with MITF inh | AlphaScreen optical interference counterscreen, cell-free | IC50, µM | 6% of 480 active; call rule not given here
AS interf ctr = AlphaScreen optical interference, counter-screen; shares compounds with MITF inh; LysRS AlphaScreen counterscreen, signal interference, triplicate; inhibition, % at 2.6 µM; 7.6% of 4,700 active;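 active means inhibition above a cutoff derived from the DMSO control wells, cut at about 30% in these data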
* marks the source's active call; other numbers are inactive results; · = no result shown.

SMILES | MITF inh | TEAD-YAP inh | FBW7 activator | GPR151 ag | MITF confirm | AS interf ctr | others
CC(=O)Nc1ccc(NS(=O)(=O)c2ccccc2[N+](=O)[O-])cc1 | 0.3 | 10.7 | -0.2 | -1.1 | · | ·
CCN1CCN(CCOc2ccc(C#N)cc2)CC1 | 53.8* | 9.4 | -0.1 | 0.3 | 6.4 | 8.4
N#C/C(=C\c1ccc([N+](=O)[O-])cc1)C(=O)Nc1ccc([N+](=O)[O-])cc1C(F)(F)F | 6.4 | 1.6 | -0.5 | 1.4 | · | ·
Cc1cc(C)cc(Oc2coc3cc(OCc4ccc(Cl)cc4)ccc3c2=O)c1 | -13.3 | 3.2 | -0.1 | -1.8 | · | ·
c1cncc(CNc2nc(NCCN3CCOCC3)c3ncn(C4CCCCC4)c3n2)c1 | 10.7 | 8.7 | 0.0 | 0.6 | · | ·
Cn1c(=O)c2c(nc(Br)n2CC(N)=O)n(C)c1=O | 10.9 | 1.6 | 0.5 | -0.1 | · | ·
O=C(Cn1nc2ccccc2n1)N/N=C/c1ccccc1F | 54.1* | 2.0 | 0.0 | -0.3 | 16.0 | -6.6
O=c1nc(SCc2cccc3ccccc23)c2c([nH]1)CCCC2 | 8.6 | 0.8 | -0.1 | 1.1 | · | ·
COc1ccc(-c2cc3ccccc3n2CC(O)CNCCO)cc1 (stereo unspecified) | 53.0* | 11.4 | 0.4 | -1.0 | 3.1 | -1.6
Cc1cccn2c(=O)c3c(nc12)CCN(C(=O)Nc1cccc(C(F)(F)F)c1)C3 | 50.6* | 7.0 | 0.0 | -0.6 | 7.2 | 17.3
OCc1ccc(-c2cnn3c(NCc4ccc(F)cc4)ccnc23)cc1 | -15.3 | -21.8 | 0.0 | -1.2 | · | ·
CCOc1ccc(S(=O)(=O)N2CCN(Cc3ccccc3)CC2)c2ccccc12 | -7.6 | -10.2 | 0.3 | -1.4 | · | ·
COCCNCCOCCOc1ccc(C)cc1[N+](=O)[O-] | 58.3* | -7.8 | 0.2 | -1.3 | 11.1 | 10.5
O=C(Nc1nn[nH]n1)C12CC3CC(C1)CC(c1ccccc1)(C3)C2 | 52.6* | 8.5 | 0.6 | -2.0 | 10.1 | 18.2
COc1ccc(CN2CCN(Cc3cc(OC)c4c(c3)OCO4)CC2)c(OC)c1 | 29.7 | 17.2 | 0.3 | -1.8 | · | ·
COc1ccc(OC)c(Nc2nc(-c3ccc(OC)c(OC)c3)no2)c1 | 5.4 | -8.3 | -0.1 | -1.2 | · | ·
COc1ccc(OC)c(CN2CCN(Cc3cccc(Br)c3)CC2)c1 | 59.0* | 0.4 | -0.2 | -0.4 | 17.7 | 17.5
O=C(CNCCc1ccc(Cl)cc1)Nc1ccccc1N1CCOCC1 | 64.8* | -12.7 | -0.1 | -0.4 | -0.9 | 18.2
N#CC1=C(N)Oc2c(ccc3cccnc23)C1c1ccc(Br)cc1 (stereo unspecified) | 12.4 | 17.4 | -1.0 | -1.1 | · | ·
O=S(=O)(O)c1ccc(N/N=C2\CCc3ccccc32)cc1 | 67.2* | 16.4 | -0.3 | -0.6 | 45.7* | -2.3 | AS interf DR=>6.48
Fc1ccc(CN2CCN(Cc3ccncc3)CC2)cc1 | 82.6* | 14.0 | 0.9 | -1.3 | 5.8 | 8.9
CC(C)OCCCNCc1cc2ccccc2nc1Cl | 56.1* | 5.5 | -0.1 | -0.6 | 11.9 | 7.0
COCCNC(=O)c1cnc2scc(C)n2c1=O | 75.6* | 5.7 | 0.1 | 0.8 | 7.0 | 6.7
COC(=O)c1cc(C(=O)OCC(=O)Nc2ccc3c(c2)OC(F)(F)O3)cc([N+](=O)[O-])c1 | 0.1 | 9.4 | 0.1 | 1.4 | · | ·
CCOc1ccc(OCCCCN2CCNCC2)cc1 | 65.2* | -19.6 | 0.0 | -0.3 | 11.4 | 11.8
SMILES | MITF inh | TEAD-YAP inh | FBW7 activator | GPR151 ag | MITF confirm | AS interf ctr | others
C#CCOC(=O)c1ccc(N2C(=O)C3C4C=CC(C4)C3C2=O)cc1 (stereo unspecified) | -8.1 | -0.5 | -0.1 | 0.2 | · | ·
COc1cccc(/C=N/NS(=O)(=O)c2ccc(C)cc2)c1 | 77.1* | 0.4 | 0.0 | 0.7 | -3.4 | -7.1
CN(c1ccc(C(=O)NCc2ccccn2)cc1)S(=O)(=O)c1ccc(Cl)cc1 | 58.1* | 13.2 | 0.0 | 0.8 | -14.2 | -2.7
CCOC(=O)c1ccc(S(=O)(=O)NCCN2CCOCC2)cc1 | 53.6* | 4.2 | 0.0 | 0.1 | -4.9 | -5.7
Cc1cc(/C=C2/C=CC(=O)O2)oc1C | 75.3* | 7.0 | 0.4 | -1.7 | 72.2* | 10.1 | AS interf DR=>7.29
CN1CCC(=NNS(=O)(=O)c2ccc(Cl)cc2)CC1 | 7.2 | -2.1 | 0.1 | 1.2 | · | ·
Cc1ccc2nc(-c3ccc(N)cc3O)oc2c1 | 4.9 | 15.5 | -0.1 | -0.9 | · | ·
CCN(CC)C(=S)SCc1c(C)c(C)c(Br)c(C)c1C | 52.0* | 8.2 | 0.0 | 0.8 | 3.3 | 6.7
Nc1c(Cl)ncnc1N1CCOCC1 | 18.3 | 6.6 | 0.0 | 0.1 | · | ·
N=S(=NS(=O)(=O)c1ccccc1)(c1ccccc1)c1ccccc1 | -10.5 | 1.0 | 0.0 | -0.7 | · | ·
Cc1c(NC(=S)NC(=O)/C=C/c2ccco2)cccc1C(=O)O | 67.3* | 0.0 | -0.4 | 1.5 | 60.3* | 22.7 | AS interf DR=>6.48
COc1ccc(CN2CCN(Cc3ccc(OC)c(Br)c3)CC2)c(OC)c1 | 63.1* | -8.9 | -0.2 | 0.4 | 1.8 | 5.3
O=C(NCCc1ccccc1)C1CCN(Cc2cccnc2)CC1 | 50.7* | 1.5 | 0.1 | 2.6 | 8.4 | 21.5
O=C(c1cccc(F)c1)N1CCN(Cc2ccc(F)cc2)CC1 | 65.8* | -2.5 | -0.1 | 0.1 | -5.1 | 2.1
C=CCc1cc(Cl)ccc1OCCCCn1ccnc1 | 68.0* | 1.4 | -0.1 | -0.8 | 4.8 | 12.8
OCC1CCN(C2CCCN(Cc3ccccc3C(F)(F)F)C2)CC1 (stereo unspecified) | -1.4 | -4.3 | 0.1 | -1.8 | · | ·
CC(C)CC(=O)N1CCN(C2CCC(C)CC2)CC1 (stereo unspecified) | 58.5* | 2.3 | -0.2 | -1.6 | -2.1 | 11.5
O=C(NCc1cccnc1)C1CCN(CC2CC=CCC2)CC1 (stereo unspecified) | 63.1* | -0.5 | -0.1 | 1.5 | 11.0 | 15.0
COc1cc(C)c2c(c1C=O)Oc1c(c(C)c(O)c3c1C(O)OC3=O)OC2=O (stereo unspecified) | 74.0* | -18.1 | -0.2 | -2.3 | 83.7* | 1.7 | AS interf DR=>6.48
CC(C)N(CCNC(=O)Cc1cn(-c2ccc(Nc3ccc(C(F)(F)F)cc3)nn2)c2ccccc12)C(C)C | 19.2 | -5.7 | 0.4 | -0.7 | · | ·
C#CCOc1cc(Br)c(C=O)cc1OCC | 1.9 | 3.3 | -0.1 | 1.0 | · | ·
O=C(CSc1nc2[nH]ncc2c(=O)n1-c1ccc(Br)cc1)NCc1cccs1 | 54.3* | 8.8 | -0.1 | 0.3 | -8.6 | -10.2
Cc1cccc(NC(=O)CNCCCN2CCOCC2)c1C | 75.6* | -1.6 | 0.3 | 1.1 | -13.6 | -6.2
CC1CCC(NC(=O)CCCn2c(=S)[nH]c3ccc(Br)cc3c2=O)CC1 (stereo unspecified) | 12.7 | -14.2 | 0.3 | 0.8 | · | ·
